Laboratory results reported in PubChem BioAssay.
Active and inactive are the calls of the source.

Experiments:
[1] = small molecules captured by biotinylated probe aFSTL3 – biochemical, small-molecule microarray, fluorescence 635/667, stem cell growth factor project, primary screen (AID 1064); conditions: higher = more signal;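 note: measures binding of the biotinylated anti-FSTL3 antibody to printed compounds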
[2] = binders from COS7 lysate, DM2A8 probe, primary screen, torsin A project, cell lysate, small-molecule microarray, fluorescence 635/667 (AID 1065); conditions: higher = more signal, COS7 lysate expressing mutant human TOR1A
[3] = small molecules captured by biotinylated probe aFGF2 – biochemical, small-molecule microarray, fluorescence 635/667, stem cell growth factor project, primary screen (AID 1067); conditions: higher = more signal;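 note: measures binding of biotinylated aFGF2 protein to printed compounds on slides; z-score merges feature fluorescence and signal-to-noise across triplicate slides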
[4] = small molecules captured by biotinylated probe aFGF10 – biochemical, small-molecule microarray, fluorescence 635/667, stem cell growth factor project, primary screen (AID 1071); conditions: higher = more signal;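 note: score merges 667 nm spot intensity and signal to noise from triplicate slides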
[5] = molecular target: Neurogenic locus notch homolog protein 2 (Homo sapiens) (UniProt Q04721); experiment: small molecules binding Notch2 protein – biochemical, small-molecule microarray, 635 nm fluorescence, stem cell growth factors, primary screen (AID 1073); conditions: higher = more signal
Sequence of Neurogenic locus notch homolog protein 2 (Homo sapiens) (Q04721 whole entry, looked up, canonical isoform): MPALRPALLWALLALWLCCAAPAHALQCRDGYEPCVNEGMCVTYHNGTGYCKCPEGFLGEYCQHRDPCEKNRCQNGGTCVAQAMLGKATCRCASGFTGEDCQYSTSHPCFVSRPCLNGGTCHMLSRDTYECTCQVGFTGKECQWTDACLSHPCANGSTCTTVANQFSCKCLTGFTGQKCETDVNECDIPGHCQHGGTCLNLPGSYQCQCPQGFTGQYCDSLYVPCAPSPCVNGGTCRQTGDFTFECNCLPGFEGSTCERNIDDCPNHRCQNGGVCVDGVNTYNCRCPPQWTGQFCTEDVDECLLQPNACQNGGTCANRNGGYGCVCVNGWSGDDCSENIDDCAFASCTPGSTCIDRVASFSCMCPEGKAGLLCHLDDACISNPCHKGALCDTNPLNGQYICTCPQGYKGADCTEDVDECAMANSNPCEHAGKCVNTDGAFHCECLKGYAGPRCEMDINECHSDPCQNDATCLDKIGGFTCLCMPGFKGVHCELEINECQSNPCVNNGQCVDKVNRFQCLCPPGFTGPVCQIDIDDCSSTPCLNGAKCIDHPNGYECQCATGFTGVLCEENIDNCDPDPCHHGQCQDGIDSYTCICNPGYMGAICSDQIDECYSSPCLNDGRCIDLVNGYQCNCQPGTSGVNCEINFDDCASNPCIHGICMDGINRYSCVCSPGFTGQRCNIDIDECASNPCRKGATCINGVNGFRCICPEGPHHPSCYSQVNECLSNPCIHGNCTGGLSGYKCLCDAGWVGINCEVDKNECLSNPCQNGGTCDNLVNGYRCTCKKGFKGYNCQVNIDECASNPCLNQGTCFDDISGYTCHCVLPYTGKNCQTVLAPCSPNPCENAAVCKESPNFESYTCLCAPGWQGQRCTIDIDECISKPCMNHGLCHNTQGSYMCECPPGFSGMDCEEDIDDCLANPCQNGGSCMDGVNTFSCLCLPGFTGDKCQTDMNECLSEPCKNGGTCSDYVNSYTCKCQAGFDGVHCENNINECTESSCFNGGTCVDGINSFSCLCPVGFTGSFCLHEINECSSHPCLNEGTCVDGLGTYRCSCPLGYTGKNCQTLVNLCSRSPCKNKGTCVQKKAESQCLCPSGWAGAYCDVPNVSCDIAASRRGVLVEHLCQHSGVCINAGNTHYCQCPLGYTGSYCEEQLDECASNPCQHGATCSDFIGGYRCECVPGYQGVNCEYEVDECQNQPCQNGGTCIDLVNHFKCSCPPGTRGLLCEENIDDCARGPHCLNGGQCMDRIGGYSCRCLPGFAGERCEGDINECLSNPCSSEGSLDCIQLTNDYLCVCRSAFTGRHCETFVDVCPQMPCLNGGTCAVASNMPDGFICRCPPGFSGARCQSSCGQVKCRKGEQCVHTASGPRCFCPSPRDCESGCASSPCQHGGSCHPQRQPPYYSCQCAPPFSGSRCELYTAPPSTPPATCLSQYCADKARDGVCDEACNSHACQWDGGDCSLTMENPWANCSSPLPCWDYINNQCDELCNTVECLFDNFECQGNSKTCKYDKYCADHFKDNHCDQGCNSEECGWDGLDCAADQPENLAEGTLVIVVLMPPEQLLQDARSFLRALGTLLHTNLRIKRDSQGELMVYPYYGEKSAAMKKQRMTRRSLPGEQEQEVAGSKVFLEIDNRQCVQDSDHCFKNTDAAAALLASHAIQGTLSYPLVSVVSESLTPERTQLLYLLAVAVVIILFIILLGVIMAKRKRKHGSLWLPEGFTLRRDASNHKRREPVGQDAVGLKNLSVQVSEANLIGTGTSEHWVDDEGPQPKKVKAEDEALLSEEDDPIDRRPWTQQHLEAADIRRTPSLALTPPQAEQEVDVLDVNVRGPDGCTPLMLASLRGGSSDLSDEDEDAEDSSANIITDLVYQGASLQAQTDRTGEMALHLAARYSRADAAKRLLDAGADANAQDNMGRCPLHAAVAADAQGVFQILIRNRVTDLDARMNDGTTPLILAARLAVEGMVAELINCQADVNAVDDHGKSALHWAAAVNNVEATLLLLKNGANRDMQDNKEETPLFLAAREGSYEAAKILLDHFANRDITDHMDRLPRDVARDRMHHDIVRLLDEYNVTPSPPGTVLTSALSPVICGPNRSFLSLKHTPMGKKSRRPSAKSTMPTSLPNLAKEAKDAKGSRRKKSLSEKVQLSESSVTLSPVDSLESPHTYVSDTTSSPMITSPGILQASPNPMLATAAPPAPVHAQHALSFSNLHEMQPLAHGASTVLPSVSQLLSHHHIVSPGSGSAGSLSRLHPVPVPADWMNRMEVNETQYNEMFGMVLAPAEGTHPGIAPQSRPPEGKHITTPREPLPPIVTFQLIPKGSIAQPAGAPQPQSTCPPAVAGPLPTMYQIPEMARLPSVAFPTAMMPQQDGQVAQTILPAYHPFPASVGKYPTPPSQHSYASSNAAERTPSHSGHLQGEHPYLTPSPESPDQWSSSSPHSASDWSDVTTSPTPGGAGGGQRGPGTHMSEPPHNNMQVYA

[6] = molecular target: Pro-neuregulin-1, membrane-bound isoform (Homo sapiens) (UniProt Q02297); experiment: small molecules binding neuregulin-1 protein – biochemical, small-molecule microarray, fluorescence 635/667, psychiatric disease protein project, primary screen (AID 1075); conditions: NRG1 binding, 635 nm fluorescence, higher = more signal;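 note: score combines 667 nm spot fluorescence with signal to noise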
Sequence of Pro-neuregulin-1, membrane-bound isoform (Homo sapiens) (Q02297 whole entry, looked up, the tested form may be a part, canonical isoform): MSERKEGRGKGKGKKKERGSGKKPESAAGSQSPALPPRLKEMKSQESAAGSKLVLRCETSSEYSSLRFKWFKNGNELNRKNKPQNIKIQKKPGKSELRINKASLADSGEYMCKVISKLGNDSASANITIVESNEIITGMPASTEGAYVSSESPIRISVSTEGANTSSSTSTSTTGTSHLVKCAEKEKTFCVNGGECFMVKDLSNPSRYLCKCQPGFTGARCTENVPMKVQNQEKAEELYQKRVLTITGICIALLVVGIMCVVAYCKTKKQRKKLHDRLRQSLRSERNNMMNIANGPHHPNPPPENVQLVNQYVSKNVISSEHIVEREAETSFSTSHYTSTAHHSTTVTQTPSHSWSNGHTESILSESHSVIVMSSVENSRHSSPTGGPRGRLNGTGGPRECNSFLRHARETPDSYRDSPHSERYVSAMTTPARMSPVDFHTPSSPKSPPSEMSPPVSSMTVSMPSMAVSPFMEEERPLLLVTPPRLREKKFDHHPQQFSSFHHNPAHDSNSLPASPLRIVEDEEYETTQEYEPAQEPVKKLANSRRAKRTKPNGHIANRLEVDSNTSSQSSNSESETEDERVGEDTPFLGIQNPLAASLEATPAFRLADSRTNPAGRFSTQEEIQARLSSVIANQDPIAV

[7] = tested on: Neuregulin-1 EGF-like domain; experiment: small molecules binding NRG1 EGF domain – biochemical, small-molecule microarray, 635 nm fluorescence, primary screen (AID 1081); conditions: higher = more signal;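 note: binding of the protein to compounds printed on small-molecule microarray slides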
[8] = FRG1 expression reporter modulators in myotubes – cell-based, C2C12 myotubes, firefly/Renilla luciferase, luminescence, FRG1 inhibition for FSHD, primary screen (AID 1084); conditions: FRG1 promoter luciferase, higher = more signal, called active from +8 up or from −8 down
[9] = small molecules captured by biotinylated probe aFST – biochemical, small-molecule microarray, fluorescence 635/667, stem cell growth factor project, primary screen (AID 1086); conditions: higher = more signal;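 note: score merges 667 nm fluorescence with signal-to-noise of each printed compound spot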
[10] = binders of probe aHhip on microarray, primary screen, stem cell growth factor project, biochemical, small-molecule microarray, fluorescence 635/667 (AID 1087); conditions: higher = more signal;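 note: score merges spot fluorescence at 667nm with spot signal to noise ratio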
[11] = tested on: PRMT1 (protein arginine N-methyltransferase 1); experiment: small molecules binding arginine methyltransferase PRMT1 – biochemical, small-molecule microarray, 635 nm fluorescence, primary screen (AID 1088); conditions: higher = more signal;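 note: binding of Prmt1 protein to compounds spotted on small-molecule microarray slides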
[12] = growth effects on S. cerevisiae YJM789 – YJM789 clinical isolate, OD600, 24 h, basal, primary screen (AID 1089); conditions: higher = more signal, called active from +8 up or from −8 down;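 note: growth of clinical yeast isolate S. cerevisiae YJM 789 seeded 1000 cells per well; test concentration not given here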
[13] = S. pombe growth modifiers, basal conditions – strain 972, OD600, 24 h, no modulator, primary screen (AID 1090);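 note: basal condition with compound alone and no growth modifier present; test concentration not given here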; conditions: S. pombe 972 growth, higher = more signal, called active from +8 up or from −8 down
[14] = budding yeast growth modifiers under rapamycin – strain BY4716, OD600, 96 h, primary screen (AID 1091); note: test concentration not given here; conditions: S. cerevisiae BY4716 + rapamycin, higher = more signal, called active from +8 up or from −8 down
[15] = molecular target: Torsin-1A-interacting protein 2 (Homo sapiens) (UniProt Q8NFQ8); experiment: small molecules binding lysate-expressed LULL1 – cell lysate, human LULL1 lysate, 635/667 nm fluorescence, primary screen (AID 1092); conditions: small-molecule microarray, hLULL1 lysate binding, 635 nm fluorescence; higher = more signal;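 note: probe is lysate of COS7 cells overexpressing human LULL1; score merges per-feature 667 nm fluorescence with signal-to-noise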
Sequence of Torsin-1A-interacting protein 2 (Homo sapiens) (Q8NFQ8 whole entry, looked up): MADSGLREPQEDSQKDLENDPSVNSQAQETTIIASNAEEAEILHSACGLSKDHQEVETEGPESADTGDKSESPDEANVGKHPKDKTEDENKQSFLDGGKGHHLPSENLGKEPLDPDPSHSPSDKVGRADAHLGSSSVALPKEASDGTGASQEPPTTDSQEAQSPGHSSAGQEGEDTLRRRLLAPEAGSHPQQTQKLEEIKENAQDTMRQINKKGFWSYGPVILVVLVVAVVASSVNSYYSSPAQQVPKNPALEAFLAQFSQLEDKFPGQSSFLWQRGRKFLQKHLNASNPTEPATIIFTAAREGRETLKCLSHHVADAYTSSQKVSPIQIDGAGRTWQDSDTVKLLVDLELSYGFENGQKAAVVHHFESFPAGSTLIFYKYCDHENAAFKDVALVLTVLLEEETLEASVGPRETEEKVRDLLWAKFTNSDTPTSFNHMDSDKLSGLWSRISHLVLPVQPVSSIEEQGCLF

[16] = optical density change of DRC41 E. coli – strain DRC41, OD650, 24 h, E. coli filamentation project, primary screen (AID 1093);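 note: MC1000 strain lacking acrAB efflux and sulA so SOS filamentation is blocked; test concentration not given here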; conditions: E. coli DRC41 growth, higher = more signal, called active from +8 up or from −8 down
[17] = probe aLefty2 binding to arrayed compounds – biochemical, biotinylated probe, 635/667 nm fluorescence, primary screen (AID 1094); conditions: small-molecule microarray, higher = more signal;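 note: score merges spot fluorescence near 667 nm with spot signal-to-noise ratio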
[18] = tested on: Noggin (protein binding on small-molecule microarray); experiment: small molecules binding Noggin protein – biochemical, 635/667 nm fluorescence, primary screen (AID 1095); conditions: 635 nm fluorescence, higher = more signal;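 note: score merges 667 nm feature fluorescence with signal to noise over triplicate slides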
[19] = molecular target: Neurogenic locus notch homolog protein 3 (Homo sapiens) (UniProt Q9UM47); experiment: small molecules binding NOTCH3 protein – biochemical, 635/667 nm fluorescence, primary screen (AID 1096); conditions: small-molecule microarray, 635 nm fluorescence, higher = more signal
[20] = probe aEGFR binding to arrayed compounds – biochemical, biotinylated probe, 635/667 nm fluorescence, primary screen (AID 1097); conditions: small-molecule microarray, higher = more signal;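 note: probe is a biotinylated anti-EGFR antibody binding compounds printed on slides; score combines fluorescence near 667 nm and signal to noise of each spot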

Structure (SMILES) | composite z-score [1] | composite z-score [2] | composite z-score [3] | composite z-score [4] | composite z-score [5] | composite z-score [6] | composite z-score [7] | z-score [8] | composite z-score [9] | composite z-score [10] | composite z-score [11] | z-score [12] | z-score [13] | z-score [14] | composite z-score [15] | z-score [16] | composite z-score [17] | composite z-score [18] | composite z-score [19] | composite z-score [20]
Cc1ccc(S[C@]2(C(=O)NCC(F)(F)F)CC(=O)N(C3CCCCC3)[C@@H]2c2ccc(CO)cc2I)cc1 | -0.203 | 0.0659 | 0.0464 | 0.594 | 1.18 | 0.405 | 1.18 | -2.91 (inactive) | 0.233 | 0.213 | 1.54 | -0.332 (inactive) | -0.692 (inactive) | 1.23 (inactive) | 2.82 | 0.312 (inactive) | 0.171 | 0.456 | 1.14 | 0.0516
O=C(NCC(F)(F)F)[C@@H]1c2ccccc2C(=O)N(Cc2ccccc2C(F)(F)F)[C@H]1c1ccc(CO)cc1 | 0.597 | -0.0704 | -0.156 | 0.424 | -0.169 | 0.997 | 1.3 | -1.49 (inactive) | -0.181 | 0.113 | 0.928 | -0.268 (inactive) | -0.205 (inactive) | -0.503 (inactive) | 1.28 | 0.31 (inactive) | -0.062 | -0.416 | -0.258 | -0.274
COCCOC(=O)N1C(=O)[C@@]2(c3cc(C#CC4=CCCCC4)ccc31)[C@H](c1ccccc1OCCO)N1[C@H](c3ccccc3)[C@H](c3ccccc3)OC(=O)[C@H]1[C@@H]2C(=O)Nc1nc2ccccc2s1 | -0.19 | -0.0036 | -0.0398 | 0.359 | 1.23 | 0.953 | 1.08 | 1.41 (inactive) | 0.513 | 0.0373 | 1.29 | 0.478 (inactive) | 0.615 (inactive) | 1.29 (inactive) | 2.66 | -0.15 (inactive) | 0.0274 | 1.05 | 1.06 | -0.0728
CN1C(=O)C2C=CC(C(O)COCc3ccccc3)N(N(c3ccccc3)c3ccccc3)C2C1=O (stereo not given) | 0.0199 | -0.177 | 0.0472 | 0.631 | 1.55 | 1.29 | 1.03 | 0.0958 (inactive) | 1.1 | -0.0563 | 0.482 | 0.298 (inactive) | -1.86 (inactive) | 0.544 (inactive) | 2.11 | -0.0181 (inactive) | 0.388 | -0.419 | 0.894 | 0.726
CCCCCCc1nc(C2CC2)cc2c1[Si](C(C)C)(C(C)C)O[C@H]2c1ccccc1 | 0.0483 | 0.122 | -0.0286 | 0.698 | 0.516 | -0.37 | -0.903 | -0.136 (inactive) | 0.177 | -0.0618 | -0.147 | -0.746 (inactive) | -0.575 (inactive) | -0.513 (inactive) | -0.624 | -1.28 (inactive) | -0.0798 | 0.639 | 0.356 | 0.0122
CC(C)(C)N1CC=CC23O[C@@H]4C=CCCOC(=O)C4[C@H]2C(=O)N(CCO)[C@@H]3C1=O (stereo not given in full) | -0.0666 | -0.46 | -0.132 | -0.133 | -0.717 | 0.767 | 1.48 | 0.22 (inactive) | -0.474 | -0.236 | 0.13 | -0.125 (inactive) | -0.229 (inactive) | -0.0913 (inactive) | -1.67 | 0.976 (inactive) | -0.267 | -0.365 | -0.696 | -0.112
CC1=C[C@@]2(CO)C(=O)[C@]3(CO3)[C@@H]1[C@H]1[C@]2(C)C=C(CO)C(=O)[C@]12CO2 | -0.457 | -0.42 | -0.0782 | 0.345 | 0.31 | 0.194 | 0.677 | -1.35 (inactive) | 0.614 | 0.459 | 0.295 | -1.32 (inactive) | -9.27 (active) | -0.946 (inactive) | 0.0091 | 0.179 (inactive) | -0.113 | 0.177 | 0.652 | -0.276
N#Cc1ccc(C(O)C2C=CC3C(=O)N(c4ccccc4)C(=O)C3N2Nc2ccccc2)cc1 (stereo not given) | 0.396 | 0.0518 | 0.129 | 0.77 | 1.32 | 1.19 | 1.08 | -0.627 (inactive) | 0.833 | -0.069 | 0.0016 | 0.953 (inactive) | -0.145 (inactive) | -0.248 (inactive) | 2.62 | 0.445 (inactive) | 0.443 | -0.383 | 0.744 | 0.104
CC(C)OC(=O)C=C1C[C@@H](c2ccc(C(F)(F)F)cc2)O[C@@H](c2ccc(C(F)(F)F)cc2)O1 | -0.187 | 1.92 | -0.0288 | 0.891 | -0.316 | 1.08 | 1 | 0.337 (inactive) | 0.0006 | -0.214 | 1.16 | -1.84 (inactive) | -7.12 (inactive) | -1.52 (inactive) | 2.66 | 0.374 (inactive) | -0.241 | 0.105 | 0.324 | -0.195
COc1cccc(/C=C/C=O)c1 | 0.278 | 0.187 | 0.0726 | 0.505 | 0.367 | -0.437 | -0.443 | 1.02 (inactive) | 0.375 | 0.57 | 0.247 | 1.95 (inactive) | -13.2 (active) | -0.144 (inactive) | 0.205 | -0.283 (inactive) | 0.226 | 0.137 | 0.181 | 0.198
